Experimental data published in PubChem BioAssay AID1159580 (chemical genetic matrix, 2015).
Screen size: about 5,500 compounds; about 2,000 (36%) were called active. Inconclusive results (about 18%) are left out. No stated cut-off is given here; in the data, active means normalized growth mostly below about 0.91 (no sharp cut-off); inconclusive means no clear call, values can overlap the other calls; inactive means mostly above about 0.92. This is one part of the list.

Assay: chemical genetic growth profiling, strain panel (AID 1159580);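 further: tested at 20 µM; growth read once vehicle control cultures reached saturation at 30 °C; 1 = growth at the plate median or of vehicle wells; lower values mean less growth of the strain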
Conditions: growth OD

Measured: normalized growth

COc1cc([C@@H]2c3cc4c(c(O)c3C[C@H]3COC(=O)[C@@H]32)OCO4)cc(OC)c1OC
inactive: S. cerevisiae deletion strains, locus YJR043C, strain POL32, active compounds read low 0.989 | S. cerevisiae deletion strains, locus YJR075W, strain HOC1, active compounds read low 0.996 | S. cerevisiae deletion strains, locus YKL009W, strain mrt4, active compounds read low 0.983 | S. cerevisiae deletion strains, locus YKL068W, active compounds read low 0.979 | S. cerevisiae deletion strains, locus YKL085W, strain MDH1 (second series), active compounds read low 0.973 | S. cerevisiae deletion strains, locus YKL085W, strain MDH1, active compounds read low 0.973 | S. cerevisiae deletion strains, locus YKL160W, strain elf1, active compounds read low 1 | S. cerevisiae deletion strains, locus YKL190W, strain CNB1, active compounds read low 0.986 | S. cerevisiae deletion strains, locus YKR001C, strain vps1, active compounds read low 1 | S. cerevisiae deletion strains, locus YKR026C, strain gcn3, active compounds read low 0.985 | S. cerevisiae deletion strains, locus YKR091W, strain srl3, active compounds read low 0.995 | S. cerevisiae deletion strains, locus YLL001W, strain dnm1, active compounds read low 0.991 | S. cerevisiae deletion strains, locus YLL026W, active compounds read low 0.993 | S. cerevisiae deletion strains, locus YLL041C, strain sdh2, active compounds read low 0.99 | S. cerevisiae deletion strains, locus YLR027C, strain aat2, active compounds read low 0.974 | S. cerevisiae deletion strains, locus YLR039C, strain RIC1, active compounds read low 0.921 | S. cerevisiae deletion strains, locus YLR058C, strain SHM2, active compounds read low 0.982 | S. cerevisiae deletion strains, locus YLR102C, strain apc9, active compounds read low 0.976 | S. cerevisiae deletion strains, locus YLR221C, strain rsa3, active compounds read low 0.959 | S. cerevisiae deletion strains, locus YLR258W, strain gsy2, active compounds read low 1.01 | S. cerevisiae deletion strains, locus YLR262C, strain YPT6 (second series), active compounds read low 0.989 | S. cerevisiae deletion strains, locus YLR262C, strain YPT6, active compounds read low 0.907 | S. cerevisiae deletion strains, locus YLR268W, strain sec22, active compounds read low 1.01 | S. cerevisiae deletion strains, locus YLR320W, strain mms22, active compounds read low 0.963 | S. cerevisiae deletion strains, locus YLR330W, strain CHS5, active compounds read low 0.981 | S. cerevisiae deletion strains, locus YLR342W, strain FKS1 (second series), active compounds read low 0.971 | S. cerevisiae deletion strains, locus YLR342W, strain FKS1, active compounds read low 0.983 | S. cerevisiae deletion strains, locus YLR357W, strain rsc2, active compounds read low 0.999 | S. cerevisiae deletion strains, locus YLR370C, strain arc18, active compounds read low 1 | S. cerevisiae deletion strains, locus YLR371W, strain rom2, active compounds read low 0.946 | S. cerevisiae deletion strains, locus YLR384C, strain iki3, active compounds read low 0.98 | S. cerevisiae deletion strains, locus YLR418C, strain cdc73, active compounds read low 1.01 | S. cerevisiae deletion strains, locus YML016C, strain PPZ1, active compounds read low 0.992 | S. cerevisiae deletion strains, locus YML032C, strain rad52, active compounds read low 0.991 | S. cerevisiae deletion strains, locus YML120C, strain ndi1, active compounds read low 0.998 | S. cerevisiae deletion strains, locus YML124C, strain tub3, active compounds read low 0.988 | S. cerevisiae deletion strains, locus YMR058W, strain fet3, active compounds read low 0.999 | S. cerevisiae deletion strains, locus YMR078C, strain ctf18, active compounds read low 0.995 | S. cerevisiae deletion strains, locus YMR125W, strain sto1, active compounds read low 0.986 | S. cerevisiae deletion strains, locus YMR129W, active compounds read low 0.984 | S. cerevisiae deletion strains, locus YMR205C, strain PFK2, active compounds read low 0.982 | S. cerevisiae deletion strains, locus YMR223W, strain ubp8, active compounds read low 0.987 | S. cerevisiae deletion strains, locus YMR231W, strain pep5, active compounds read low 0.991 | S. cerevisiae deletion strains, locus YMR263W, strain SAP30, active compounds read low 1 | S. cerevisiae deletion strains, locus YMR307W, strain GAS1, active compounds read low 1.02 | S. cerevisiae deletion strains, locus YNL067W, strain RPL9B, active compounds read low 1.02 | S. cerevisiae deletion strains, locus YNL071W, strain lat1, active compounds read low 1.01 | S. cerevisiae deletion strains, locus YNL128W, strain TEP1, active compounds read low 0.989 | S. cerevisiae deletion strains, locus YNL153C, strain GIM3, active compounds read low 1.03 | S. cerevisiae deletion strains, locus YNL209W, strain ssb2, active compounds read low 1 | S. cerevisiae deletion strains, locus YNL233W, strain BNI4, active compounds read low 1.04 | S. cerevisiae deletion strains, locus YNL248C, strain rpa49, active compounds read low 0.984 | S. cerevisiae deletion strains, locus YNL250W, strain rad50, active compounds read low 0.955 | S. cerevisiae deletion strains, locus YNL271C, strain bni1, active compounds read low 0.973 | S. cerevisiae deletion strains, locus YNL298W, strain CLA4, active compounds read low 0.976 | S. cerevisiae deletion strains, locus YNL307C, strain MCK1, active compounds read low 0.992 | S. cerevisiae deletion strains, locus YNL322C, strain KRE1 (second series), active compounds read low 1 | S. cerevisiae deletion strains, locus YNL322C, strain KRE1, active compounds read low 0.979 | S. cerevisiae deletion strains, locus YNR049C, strain mso1, active compounds read low 0.986 | S. cerevisiae deletion strains, locus YNR052C, strain pop2, active compounds read low 0.975 | S. cerevisiae deletion strains, locus YOL006C, strain TOP1, active compounds read low 1.08 | S. cerevisiae deletion strains, locus YOL012C, strain htz1 0.866 | S. cerevisiae deletion strains, locus YOL147C, strain pex11, active compounds read low 0.985 | S. cerevisiae deletion strains, locus YOR001W, strain rrp6, active compounds read low 0.957 | S. cerevisiae deletion strains, locus YOR061W, strain CKA2, active compounds read low 0.986 | S. cerevisiae deletion strains, locus YOR069W, strain VPS5, active compounds read low 0.992 | S. cerevisiae deletion strains, locus YOR070C, strain gyp1, active compounds read low 0.987 | S. cerevisiae deletion strains, locus YOR080W, strain dia2, active compounds read low 0.98 | S. cerevisiae deletion strains, locus YOR083W, strain WHI5, active compounds read low 1.01 | S. cerevisiae deletion strains, locus YOR106W, strain vam3, active compounds read low 1 | S. cerevisiae deletion strains, locus YOR136W, strain idh2, active compounds read low 0.984 | S. cerevisiae deletion strains, locus YOR144C, strain elg1, active compounds read low 0.984 | S. cerevisiae deletion strains, locus YOR184W, strain ser1, active compounds read low 0.973 | S. cerevisiae deletion strains, locus YOR265W, strain rbl2, active compounds read low 0.992 | S. cerevisiae deletion strains, locus YOR270C, strain vph1, active compounds read low 0.98 | S. cerevisiae deletion strains, locus YOR290C, strain snf2, active compounds read low 0.987 | S. cerevisiae deletion strains, locus YOR316C, strain cot1, active compounds read low 0.983 | S. cerevisiae deletion strains, locus YPL051W, strain arl3, active compounds read low 0.965 | S. cerevisiae deletion strains, locus YPL055C, strain LGE1, active compounds read low 1.03 | S. cerevisiae deletion strains, locus YPL078C, strain atp4, active compounds read low 1.01 | S. cerevisiae deletion strains, locus YPL106C, strain sse1, active compounds read low 0.987 | S. cerevisiae deletion strains, locus YPL240C, strain hsp82, active compounds read low 0.992 | S. cerevisiae deletion strains, locus YPL241C, strain CIN2, active compounds read low 0.987 | S. cerevisiae deletion strains, locus YPR119W, strain clb2, active compounds read low 0.979 | S. cerevisiae deletion strains, locus YPR141C, strain kar3, active compounds read low 0.979 | S. cerevisiae deletion strains, locus YPR163C, strain tif3, active compounds read low 0.97 | S. cerevisiae deletion strains, locus YPR167C, strain met16, active compounds read low 0.971 | S. cerevisiae deletion strains, strain wtn01, active compounds read low 1 | S. cerevisiae strains, strain wild type, active compounds read low 0.99
